Where “and” joins values, the source holds several entries; their conditions need not be identical. Equal values may be shown once. Out of some 5,500 compounds screened, about 2,000 (36%) were called active. Another 18% or so got no clear call; they are omitted. No stated cut-off is given here; in the data, active means normalized growth mostly below about 0.91 (no sharp cut-off); inconclusive means no clear call, values can overlap the other calls; inactive means mostly above about 0.92. Some of the results follow.
Test: chemical genetic growth profiling, strain panel (AID 1159580);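 further: tested at 20 µM; growth read once vehicle control cultures reached saturation at 30 °C; 1 = growth at the plate median or of vehicle wells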
Conditions: S. cerevisiae deletion strains, growth OD

Measured: normalized growth

CC[C@@]1(O)C(=O)OCc2c1cc1n(c2=O)Cc2cc3cc(O)ccc3nc2-1
inactive: locus YAL021C, strain ccr4, stronger effect = lower value 1.05 | locus YAL026C, strain drs2, stronger effect = lower value 1.01 | locus YAL030W, strain snc1, stronger effect = lower value 1.02 | locus YBL061C, strain skt5, stronger effect = lower value 1.01 | locus YBR009C, strain hhf1, stronger effect = lower value 0.972 | locus YBR021W, strain FUR4, stronger effect = lower value 1.01 | locus YBR023C, strain chs3, stronger effect = lower value 1.02 | locus YBR171W, strain sec66, stronger effect = lower value 1.02 | locus YBR229C, strain ROT2, stronger effect = lower value 1.01 | locus YBR231C, strain swc5, stronger effect = lower value 0.98 | locus YBR279W, strain paf1, stronger effect = lower value 1.03 | locus YCL011C, strain gbp2, stronger effect = lower value 1.02 | locus YCL016C, strain dcc1, stronger effect = lower value 1.01 | locus YCL029C, strain bik1, stronger effect = lower value 0.992 | locus YCL069W, strain vba3, stronger effect = lower value 1.01 | locus YCR088W, strain abp1, stronger effect = lower value 1.01 | locus YDL005C, strain med2, stronger effect = lower value 1.02 | locus YDL035C, strain GPR1, stronger effect = lower value 1.01 | locus YDL040C, strain nat1, stronger effect = lower value 1.02 | locus YDL074C, strain BRE1, stronger effect = lower value 1 | locus YDL101C, strain DUN1, stronger effect = lower value 1.03 | locus YDL185W, strain tfp1, stronger effect = lower value 0.996 | locus YDL192W, strain arf1, stronger effect = lower value 0.983 | locus YDR001C, strain nth1, stronger effect = lower value 0.992 | locus YDR069C, strain doa4, stronger effect = lower value 1.01 | locus YDR101C, strain arx1, stronger effect = lower value 0.986 | locus YDR137W, strain rgp1, stronger effect = lower value 0.997 | locus YDR159W, strain sac3, stronger effect = lower value 0.946 | locus YDR162C, strain NBP2, stronger effect = lower value 1.02 | locus YDR195W, strain ref2 1.01 | locus YDR297W, strain sur2, stronger effect = lower value 0.987 | locus YDR318W, strain mcm21, stronger effect = lower value 0.992 | locus YDR334W, strain swr1, stronger effect = lower value 1.04 | locus YDR335W, strain msn5, stronger effect = lower value 0.997 | locus YDR388W, stronger effect = lower value 0.989 | locus YDR392W, strain spt3, stronger effect = lower value 0.976 | locus YDR502C, strain sam2, stronger effect = lower value 0.973 | locus YEL003W, strain gim4, stronger effect = lower value 0.995 | locus YEL037C, strain rad23, stronger effect = lower value 1.01 | locus YEL061C, strain CIN8 (second series), stronger effect = lower value 1.01 | locus YEL061C, strain CIN8, stronger effect = lower value 1.01 | locus YER015W, strain faa2, stronger effect = lower value 0.993 | locus YER016W, strain bim1, stronger effect = lower value 1.02 | locus YER110C, stronger effect = lower value 0.991 | locus YER111C, strain swi4, stronger effect = lower value 1.01 | locus YER155C, strain BEM2 (second series), stronger effect = lower value 0.972 | locus YER155C, strain BEM2, stronger effect = lower value 1.01 | locus YER167W, strain BCK2, stronger effect = lower value 1.01 | locus YFR010W, strain ubp6, stronger effect = lower value 0.972 | locus YGL078C, strain dbp3, stronger effect = lower value 0.99 | locus YGL086W, strain mad1, stronger effect = lower value 0.988 | locus YGL167C, strain pmr1, stronger effect = lower value 1.01 | locus YGL173C, strain kem1, stronger effect = lower value 0.97 | locus YGL227W, strain vid30, stronger effect = lower value 1.01 | locus YGL240W, strain doc1, stronger effect = lower value 0.947 | locus YGL248W, strain PDE1, stronger effect = lower value 1.03 | locus YGL253W, strain hxk2, stronger effect = lower value 1 | locus YGR078C, strain PAC10, stronger effect = lower value 1.02 | locus YGR135W, strain pre9, stronger effect = lower value 0.991 | locus YGR252W, strain gcn5, stronger effect = lower value 0.972 | locus YHR013C, strain ard1, stronger effect = lower value 1.03 | locus YHR027C, strain rpn1, stronger effect = lower value 1 | locus YHR030C, strain SLT2, stronger effect = lower value 1.02 and 0.974 | locus YHR079C, strain IRE1 (second series), stronger effect = lower value 0.981 | locus YHR079C, strain IRE1, stronger effect = lower value 0.952 | locus YHR094C, strain hxt1, stronger effect = lower value 0.98 | locus YHR129C, strain ARP1, stronger effect = lower value 1.01 | locus YHR142W, strain chs7, stronger effect = lower value 1.02 | locus YHR200W, strain rpn10, stronger effect = lower value 1.01 | locus YIL066C, strain RNR3, stronger effect = lower value 1.01 | locus YIL073C, strain SPO22, stronger effect = lower value 0.985 | locus YIL125W, strain kgd1, stronger effect = lower value 0.992 | locus YIR030C, strain dcg1, stronger effect = lower value 0.981 | locus YJL092W, strain hpr5, stronger effect = lower value 0.992 | locus YJL095W, strain BCK1 (second series), stronger effect = lower value 1.02 | locus YJL095W, strain BCK1, stronger effect = lower value 1.04 and 0.957 | locus YJL115W, strain asf1, stronger effect = lower value 0.984 | locus YJL129C, strain trk1, stronger effect = lower value 1 | locus YJL134W, strain LCB3, stronger effect = lower value 1.02 | locus YJL154C, strain vps35, stronger effect = lower value 1 | locus YJL164C, strain tpk1, stronger effect = lower value 1.01 | locus YJL166W, strain qcr8, stronger effect = lower value 0.99 | locus YJL168C, strain set2, stronger effect = lower value 0.989 | locus YJL187C, strain SWE1 (second series), stronger effect = lower value 1.02 | locus YJL187C, strain SWE1, stronger effect = lower value 1.02 | locus YJR043C, strain POL32, stronger effect = lower value 0.993 | locus YJR066W, strain TOR1, stronger effect = lower value 0.986 | locus YKL009W, strain mrt4, stronger effect = lower value 1.04

Source: PubChem BioAssay AID1159580 (chemical genetic matrix, 2015)
